Measurements as given in the supplement of paper PMC8371130.
Where a name gives a salt, the structure may show the parent alone.

Test system: HL-1
Experiment: relative cell viability (CellTiter-Glo) vs DMSO control (% of DMSO control); higher = more viable cells
Summary of the method: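 Plating of HL-1 mouse atrial cardiomyocytes at 1000 cells per well in 384-well plates was done together with compounds at 40, 200, 1000 or 5000 nM in 0.01% DMSO. A day later the cells faced 48 h of 1% O2 and then 24 h of reoxygenation, or matching normoxia. Viability was measured via CellTiter-Glo luminescence and set relative to vehicle-treated control cells.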

[1] = oxygen condition: hypoxia 48 h (1% O2) + reoxygenation 24 h, 40 nM
[2] = oxygen condition: hypoxia 48 h (1% O2) + reoxygenation 24 h, 200 nM
[3] = oxygen condition: hypoxia 48 h (1% O2) + reoxygenation 24 h, 1000 nM
[4] = oxygen condition: hypoxia 48 h (1% O2) + reoxygenation 24 h, 5000 nM
[5] = oxygen condition: normoxia 72 h, 40 nM
[6] = oxygen condition: normoxia 72 h, 200 nM
[7] = oxygen condition: normoxia 72 h, 1000 nM
[8] = oxygen condition: normoxia 72 h, 5000 nM

Row | SMILES | relative cell viability [1] | relative cell viability [2] | relative cell viability [3] | relative cell viability [4] | relative cell viability [5] | relative cell viability [6] | relative cell viability [7] | relative cell viability [8]
1 | C[C@@]12C[C@@]3(O)O[C@@H](O1)[C@]1(COC(=O)c4ccccc4)[C@H]3C[C@@]12O[C@@H]1O[C@H](CO)[C@@H](O)[C@H](O)[C@H]1O [Paeoniflorin] | 106 | 102 | 108 | 118 | 107 | 111 | 109 | 118
2 | Clc1ccc2nsnc2c1NC1=NCCN1 [Tizanidine HCl] | 99.5 | 106 | 106 | 108 | 105 | 106 | 98.5 | 111
3 | CC(C)c1nc(CN(C)C(=O)N[C@@H](CCN2CCOCC2)C(=O)N[C@H](CC[C@H](Cc2ccccc2)NC(=O)OCc2cncs2)Cc2ccccc2)cs1 [Cobicistat] | 109 | 109 | 108 | 120 | 111 | 107 | 108 | 113
4 | N#Cc1ccc(C(c2ccc(C#N)cc2)n2cncn2)cc1 [Letrozole] | 103 | 105 | 109 | 104 | 107 | 110 | 105 | 110
5 | N=C(N)NCCN1CCCCCCC1 [Guanethidine Sulfate] | 101 | 101 | 96.2 | 113 | 103 | 107 | 103 | 116
6 | CCOC(=O)[C@H](CCc1ccccc1)N[C@@H](C)C(=O)N1[C@H](C(=O)O)C[C@@H]2CCC[C@@H]21 [Ramipril] | 100 | 115 | 113 | 123 | 112 | 105 | 117 | 116
7 | CC1Cc2ccccc2N1NC(=O)c1ccc(Cl)c(S(N)(=O)=O)c1 (stereo not given) [Indapamide] | 106 | 104 | 110 | 114 | 105 | 102 | 106 | 121
8 | CCOC(=O)[C@H](CCc1ccccc1)N[C@@H](C)C(=O)N1Cc2cc(OC)c(OC)cc2C[C@H]1C(=O)O [Moexipril HCl] | 105 | 102 | 107 | 67.2 | 100 | 98.2 | 90.7 | 64.1
9 | CCCCOc1ccc(CC(=O)NO)cc1 [Bufexamac] | 109 | 100 | 111 | 117 | 105 | 107 | 107 | 110
10 | CNC[C@@H](O)c1ccc(O)c(O)c1 [L-Adrenaline] | 102 | 99.7 | 100 | 99.2 | 100 | 101 | 95.7 | 95.4
11 | CNCC[C@H](Oc1cccc2ccccc12)c1cccs1 [Duloxetine HCl] | 92 | 96 | 99.8 | 92.8 | 89.9 | 94.3 | 106 | 104
12 | CC(S)C(=O)NCC(=O)O (stereo not given) [Tiopronin] | 95.4 | 102 | 104 | 105 | 99.2 | 98.9 | 101 | 103
13 | CS(=O)(=O)c1ccc([C@@H](O)[C@@H](CO)NC(=O)C(Cl)Cl)cc1 [Thiamphenicol] | 104 | 104 | 109 | 104 | 101 | 96.9 | 95.9 | 86.5
14 | Cc1cccc(N(C)C(=S)Oc2ccc3ccccc3c2)c1 [Tolnaftate] | 91.4 | 102 | 100 | 105 | 102 | 101 | 105 | 103
15 | CCCc1nc(C(C)(C)O)c(C(=O)OCc2oc(=O)oc2C)n1Cc1ccc(-c2ccccc2-c2nnn[nH]2)cc1 [Olmesartan medoxomil] | 93.8 | 99.2 | 94.7 | 105 | 97 | 98.2 | 96.7 | 95.7
16 | CC(C)(C)NC(=O)[C@H]1CC[C@H]2[C@@H]3CC[C@H]4NC(=O)C=C[C@]4(C)[C@H]3CC[C@]12C [Finasteride] | 100 | 106 | 106 | 117 | 115 | 110 | 111 | 113
17 | CO[C@H]1C[C@@H]2CC[C@@H](C)[C@@](O)(O2)C(=O)C(=O)N2CCCC[C@H]2C(=O)O[C@H]([C@H](C)C[C@@H]2CC[C@@H](OCCO)[C@H](OC)C2)CC(=O)[C@H](C)/C=C(\C)[C@@H](O)[C@@H](OC)C(=O)[C@H](C)C[C@H](C)/C=C/C=C/C=C/1C [Everolimus] | 79.5 | 75 | 73.9 | 87.5 | 70.4 | 66.9 | 66.5 | 69.7
18 | O=C(O)C1=CO[C@@H](O[C@@H]2O[C@H](CO)[C@@H](O)[C@H](O)[C@H]2O)[C@@H]2C(CO)=CC[C@H]12 [Geniposidic acid] | 107 | 109 | 110 | 112 | 103 | 120 | 117 | 121

Row | SMILES | relative cell viability [1] | relative cell viability [2] | relative cell viability [3] | relative cell viability [4] | relative cell viability [5] | relative cell viability [6] | relative cell viability [7] | relative cell viability [8]
19 | CC(=O)[C@H]1CC[C@H]2[C@@H]3CCC4=CC(=O)CC[C@]4(C)[C@H]3CC[C@]12C [Progesterone] | 109 | 105 | 103 | 116 | 111 | 111 | 111 | 116
20 | NCCCC[C@H](N[C@@H](CCc1ccccc1)C(=O)O)C(=O)N1CCC[C@H]1C(=O)O [Lisinopril] | 111 | 94.9 | 100 | 107 | 101 | 94.7 | 107 | 108
21 | O=c1[nH]c(=O)n([C@H]2C[C@H](O)[C@@H](CO)O2)cc1F [Floxuridine] | 49.5 | 40.7 | 31.4 | 17.4 | 46.1 | 41.5 | 28.6 | 16.3
22 | CC/C(=C(\c1ccccc1)c1ccc(OCCN(C)C)cc1)c1ccccc1 [Tamoxifen Citrate] | 103 | 99.9 | 98.6 | 108 | 95.9 | 107 | 105 | 103
23 | Cc1c(-c2ccccc2)oc2c(C(=O)OCCN3CCCCC3)cccc2c1=O [Flavoxate HCl] | 96.7 | 102 | 108 | 108 | 103 | 101 | 106 | 109
24 | C=C[C@H]1CN2CC[C@H]1C[C@H]2[C@H](O)c1ccnc2ccc(OC)cc12 [Quinine hydrochloride dihydrate] | 103 | 104 | 102 | 104 | 102 | 101 | 103 | 111
25 | CC(C)(C)c1ccc(C(O)CCCN2CCC(C(O)(c3ccccc3)c3ccccc3)CC2)cc1 (stereo not given) [Terfenadine] | 89 | 102 | 94.4 | 79.4 | 97.4 | 91.5 | 76.7 | 79.7
26 | Nc1cccc2c1CN(C1CCC(=O)NC1=O)C2=O (stereo not given) [Lenalidomide] | 108 | 110 | 109 | 111 | 113 | 117 | 117 | 114
27 | COc1ccc(C[C@@H]2c3cc(OC)c(OC)cc3CC[N@+]2(C)CCC(=O)OCCCCCOC(=O)CC[N@@+]2(C)CCc3cc(OC)c(OC)cc3[C@H]2Cc2ccc(OC)c(OC)c2)cc1OC [Cisatracurium besylate] | 108 | 100 | 107 | 109 | 105 | 103 | 109 | 128
28 | CC1=C(/C=C/C(C)=C/C=C/C(C)=C/C(=O)O)C(C)(C)CCC1 [Tretinoin] | 113 | 109 | 110 | 100 | 112 | 106 | 101 | 121
29 | NS(=O)(=O)c1cc2c(cc1Cl)N=CNS2(=O)=O [Chlorothiazide] | 117 | 112 | 113 | 111 | 109 | 104 | 103 | 110
30 | C[C@@H]1C[C@H]2[C@@H]3C[C@H](F)C4=CC(=O)C=C[C@]4(C)[C@@]3(F)[C@@H](O)C[C@]2(C)[C@@]1(O)C(=O)CO [Flumethasone] | 105 | 97.4 | 103 | 106 | 96.3 | 95.8 | 94.4 | 108
31 | C[N+](C)(C)C[C@H](O)CC(=O)[O-] [L-carnitine] | 102 | 104 | 103 | 113 | 101 | 107 | 102 | 107
32 | CC(=O)NS(=O)(=O)c1ccc(N)cc1 [sulfacetamide sodium] | 97.5 | 98.4 | 106 | 104 | 102 | 107 | 107 | 108
33 | CCc1c2c(nc3ccc(OC(=O)N4CCC(N5CCCCC5)CC4)cc13)-c1cc3c(c(=O)n1C2)COC(=O)[C@]3(O)CC [Irinotecan] | 99.9 | 90.1 | 51.8 | 28.7 | 95.2 | 83.4 | 64.9 | 22.8
34 | COc1cc(C(=O)NC2CCCNC2)cc(OC)c1OC (stereo not given) [Troxipide] | 103 | 109 | 106 | 110 | 109 | 110 | 116 | 113
35 | CCOc1ccccc1OC(c1ccccc1)C1CNCCO1 (stereo not given) [Reboxetine mesylate] | 105 | 102 | 105 | 122 | 115 | 99.7 | 108 | 119
